Here are results for 5 molecules from PubChem BioAssay.

A short description of assay [1]: compounds binding Alexa647 anti-His antibody – biochemical, small-molecule microarray, 635 nm fluorescence, artefact control for SMM control protein annotation, primary screen (AID 1128).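 Note: score merges feature fluorescence with signal-to-noise for each printed compound spot.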 To be noted: higher = more signal.
The test system of assay [2] is Human papillomavirus type 1a E7 protein (residues 1-88). Description: HPV1a E7 small-molecule binders, primary screen, biochemical, small-molecule microarray, residues 1-88, 635 nm (AID 1129). To be noted: small-molecule microarray binding, fluorescence 635 nm; higher = more signal.
For assay [3], the target named is Focal adhesion kinase 1 (Homo sapiens) (UniProt Q05397). As to the kind of experiment: PTK2 protein binding on printed compound slides – biochemical, small-molecule microarray, 635/667 nm fluorescence, BSA, DTT, primary screen (AID 1130).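 Note: composite of spot emission at 667 nm and signal to noise over triplicate slides.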 The settings on record: 635 nm fluorescence, higher = more signal.
Chain of Focal adhesion kinase 1 (Homo sapiens) (Q05397 whole entry, looked up): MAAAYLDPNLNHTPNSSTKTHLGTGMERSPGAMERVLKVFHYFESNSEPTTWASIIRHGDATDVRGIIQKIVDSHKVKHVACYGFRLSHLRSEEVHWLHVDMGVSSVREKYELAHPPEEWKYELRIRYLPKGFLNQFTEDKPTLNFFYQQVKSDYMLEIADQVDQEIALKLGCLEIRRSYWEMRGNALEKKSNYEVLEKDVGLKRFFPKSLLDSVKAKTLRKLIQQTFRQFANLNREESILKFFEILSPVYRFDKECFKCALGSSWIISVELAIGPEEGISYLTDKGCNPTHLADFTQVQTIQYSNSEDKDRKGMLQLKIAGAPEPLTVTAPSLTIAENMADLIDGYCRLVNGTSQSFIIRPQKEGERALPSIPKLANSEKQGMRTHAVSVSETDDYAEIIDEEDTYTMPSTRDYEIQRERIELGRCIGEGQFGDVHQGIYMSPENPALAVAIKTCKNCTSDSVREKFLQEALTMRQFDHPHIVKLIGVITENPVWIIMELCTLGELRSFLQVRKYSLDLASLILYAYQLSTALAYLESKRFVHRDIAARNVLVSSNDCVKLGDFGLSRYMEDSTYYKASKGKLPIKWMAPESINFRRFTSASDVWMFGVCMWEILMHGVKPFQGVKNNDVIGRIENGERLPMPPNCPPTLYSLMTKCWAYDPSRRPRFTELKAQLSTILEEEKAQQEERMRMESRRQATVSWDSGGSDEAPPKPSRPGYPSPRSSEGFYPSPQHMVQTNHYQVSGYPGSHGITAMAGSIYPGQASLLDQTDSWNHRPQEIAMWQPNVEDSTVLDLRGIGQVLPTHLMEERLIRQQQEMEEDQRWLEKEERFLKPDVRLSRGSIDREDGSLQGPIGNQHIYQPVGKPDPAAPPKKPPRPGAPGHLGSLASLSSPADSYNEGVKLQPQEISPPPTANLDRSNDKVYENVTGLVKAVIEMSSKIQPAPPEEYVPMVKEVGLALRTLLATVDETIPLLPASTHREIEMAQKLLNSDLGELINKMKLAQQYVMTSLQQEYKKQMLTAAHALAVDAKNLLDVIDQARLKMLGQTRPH
Assay [4] has as its system Fibrinogen (Alexa647-labelled). As to the kind of experiment: Alexa647-fibrinogen binding to printed small molecules – biochemical, small-molecule microarray, 635/667 nm fluorescence, artefact control for SMM control-protein annotation, profiling panel (AID 1131).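 Note: z-score merges 667 nm fluorescence with per-spot signal-to-noise over triplicate slides.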 To be noted: fibrinogen-A647 binding fluorescence, higher = more signal.
Assay [5] concerns the target Follistatin (Homo sapiens) (UniProt P19883). Description: FST protein binding to printed compounds – biochemical, small-molecule microarray, 635/667 nm fluorescence, primary screen (AID 1132). To be noted: 635 nm fluorescence, higher = more signal.
Assay [6] has as its target Fibroblast growth factor 2 (Homo sapiens) (UniProt P09038). Description: basic fibroblast growth factor binding to printed compounds – biochemical, small-molecule microarray, 635/667 nm fluorescence, primary screen (AID 1133). To be noted: FGF2, fluorescence 635/667, higher = more signal.
A short description of assay [7]: JC-1 mitochondrial potential readout, lung cancer cells – cell-based, A549, JC-1 fluorescence, basal, 24 h, 100 nL, profiling panel (AID 1138).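 Note: A549 lung adenocarcinoma cells under basal conditions with no added stimulus; test concentration not given here.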 The settings on record: higher = more signal.
In assay [8] the test system is Lefty1. Description: Lefty1 protein binding to printed compounds – biochemical, small-molecule microarray, 635/667 nm fluorescence, primary screen (AID 1139). To be noted: fluorescence 635/667, higher = more signal.
The test system of assay [9] is wheat germ agglutinin (Triticum aestivum), Alexa647-labelled. Description: Alexa647-WGA lectin binding to printed small molecules – biochemical, small-molecule microarray, 635/667 nm fluorescence, artefact control for SMM control-protein annotation, profiling panel (AID 1140).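 Note: score merges 667 nm feature emission with signal to noise over triplicate slides.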 The settings on record: WGA-A647 binding, 635 nm fluorescence, higher = more signal.
Assay [10] addresses Luciferin 4-monooxygenase (Photinus pyralis) (UniProt P08659). As to the kind of experiment: inhibition of purified Photinus pyralis luciferase – biochemical, luminescence, purified enzyme, 2006 set, primary screen (AID 1141).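 Note: cell-free assay with purified firefly luciferase at 100 ng per well in PBS; test concentration not given here.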 The settings on record: purified firefly luciferase, SteadyGlo luminescence, 30 min; higher = more signal, called active from +8 up or from −8 down.
Assay [11] relates to Wnt5a (protein binding on small-molecule microarray). Description: small molecules binding Wnt5a protein – biophysical, small-molecule microarray, 635/667 nm fluorescence, primary screen (AID 1142).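 Note: fluorescence read at 667 nm with signal to noise per printed feature.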 The settings on record: 635 nm fluorescence, higher = more signal.
The nature of assay [12]: ATP-based viability of Huh7 replicon cells – cell-based, CellTiter-Glo luminescence, basal, 48 h, cytotoxicity control for HCV replication inhibitor project, primary screen (AID 1143).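 Note: Huh7 hepatoma cells carrying a hepatitis C replication reporter with no stimulus; test concentration not given here.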 To be noted: higher = more signal, called active from +8 up or from −8 down. A general note: Replicon systems follow genome replication, usually without infectious particles.
Assay [13] can be described thus: Pseudomonas biofilm growth suppression – PAO1 strain, BacTiter-Glo luminescence, LB-PBS, primary screen (AID 1144). The settings on record: P. aeruginosa PAO1 biofilm, 12 h, higher = more signal.
The nature of assay [14]: basal CRE-LacZ reporter activity in PC12 – cell-based, unstimulated, primary screen (AID 1145). The settings on record: no forskolin, luminescence, 4.5 h, higher = more signal, called active from +8 up or from −8 down.
Assay [15] is described as follows: forskolin-driven CRE-LacZ activity in PC12 – cell-based, CRE-LacZ reporter, forskolin-stimulated, primary screen (AID 1146).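 Note: PC12 cells with 6xCRE LacZ reporter stimulated by forskolin 10 µM; beta-galactosidase reporter signal reflecting CREB driven transcription.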 The settings on record: luminescence, 4.5 h, higher = more signal, called active from +8 up or from −8 down.
For assay [16], the target named is Streptavidin (Streptomyces avidinii) (UniProt P22629). Description: compounds binding control protein streptavidin – biophysical, small-molecule microarray, 635/667 nm fluorescence, artefact control for SMM compound annotation, primary screen (AID 1147).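 Note: signal reflects streptavidin binding to arrayed compounds as a control protein.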 To be noted: higher = more signal.
Chain of Streptavidin (Streptomyces avidinii) (P22629 whole entry, looked up): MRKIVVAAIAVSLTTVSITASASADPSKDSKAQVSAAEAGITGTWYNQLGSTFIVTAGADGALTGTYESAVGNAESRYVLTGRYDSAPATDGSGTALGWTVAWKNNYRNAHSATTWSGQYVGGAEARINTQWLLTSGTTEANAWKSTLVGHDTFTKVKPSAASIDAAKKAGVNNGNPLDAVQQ
Assay [17] can be described thus: probe aInhba binding on compound microarray – biochemical, small-molecule microarray, 635/667 nm fluorescence, primary screen (AID 1148).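 Note: score merges 667nm spot fluorescence with signal-to-noise for antibody binding to printed compounds.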 To be noted: higher = more signal.
Assay [18] deals with Torsin-1A (Homo sapiens) (UniProt O14656). As to the kind of experiment: TOR1A wild-type binding on microarray – cell lysate, small-molecule microarray, lysate, 635/667 nm, primary screen (AID 1149). To be noted: COS7 hTOR1A-WT lysate, 635 nm fluorescence, higher = more signal.
Chain of Torsin-1A (Homo sapiens) (O14656 whole entry, looked up): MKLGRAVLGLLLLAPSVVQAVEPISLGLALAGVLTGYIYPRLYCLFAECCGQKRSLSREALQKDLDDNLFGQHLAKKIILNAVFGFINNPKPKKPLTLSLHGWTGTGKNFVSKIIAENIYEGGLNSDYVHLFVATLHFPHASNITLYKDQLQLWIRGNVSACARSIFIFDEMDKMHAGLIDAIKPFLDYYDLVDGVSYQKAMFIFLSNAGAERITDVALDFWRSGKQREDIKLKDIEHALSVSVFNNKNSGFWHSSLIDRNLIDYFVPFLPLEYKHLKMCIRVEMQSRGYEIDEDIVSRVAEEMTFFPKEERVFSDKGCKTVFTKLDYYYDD
Assay [19] has the same target. Description: torsin A mutant lysate binding on microarrays – cell lysate, small-molecule microarray, COS7 lysate, 635/667 nm fluorescence, primary screen (AID 1150).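 Note: score pools 667 nm emission and signal to noise measuring lysate protein binding.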 The settings on record: COS7 hTOR1A mutant lysate, 635 nm fluorescence, higher = more signal.
The test system of assay [20] is Sonic hedgehog protein (Shh). As to the kind of experiment: Sonic hedgehog microarray binding compounds – biochemical, small-molecule microarray, 635/667 nm fluorescence, primary screen (AID 1151).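 Note: Shh protein binding to compounds spotted on small-molecule microarray slides; score combines spot fluorescence intensity with signal-to-noise across triplicate slides.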 The settings on record: 635 nm fluorescence, higher = more signal.

The source made the active and inactive calls. Unless noted, the rule behind the calls is not given here.

Chain of Follistatin (Homo sapiens) (P19883 whole entry, looked up): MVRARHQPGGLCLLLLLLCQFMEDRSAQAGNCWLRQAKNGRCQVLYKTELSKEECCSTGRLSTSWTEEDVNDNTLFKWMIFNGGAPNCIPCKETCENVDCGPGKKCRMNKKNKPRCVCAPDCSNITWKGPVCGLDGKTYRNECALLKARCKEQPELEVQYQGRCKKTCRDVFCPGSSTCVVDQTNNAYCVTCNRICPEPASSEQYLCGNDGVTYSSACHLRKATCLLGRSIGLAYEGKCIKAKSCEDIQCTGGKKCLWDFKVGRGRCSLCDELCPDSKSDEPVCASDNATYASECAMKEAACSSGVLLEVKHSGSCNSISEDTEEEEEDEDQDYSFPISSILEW
Chain of Fibroblast growth factor 2 (Homo sapiens) (P09038 whole entry, looked up): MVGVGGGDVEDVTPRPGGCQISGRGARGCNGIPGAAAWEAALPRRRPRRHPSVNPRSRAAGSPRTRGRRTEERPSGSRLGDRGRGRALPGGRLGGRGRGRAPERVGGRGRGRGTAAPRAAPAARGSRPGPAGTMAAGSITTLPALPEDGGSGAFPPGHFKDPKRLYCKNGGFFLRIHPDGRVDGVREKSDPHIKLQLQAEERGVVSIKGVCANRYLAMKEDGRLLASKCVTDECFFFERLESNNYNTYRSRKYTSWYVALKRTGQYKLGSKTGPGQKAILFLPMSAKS
Chain of Luciferin 4-monooxygenase (Photinus pyralis) (P08659 whole entry, looked up): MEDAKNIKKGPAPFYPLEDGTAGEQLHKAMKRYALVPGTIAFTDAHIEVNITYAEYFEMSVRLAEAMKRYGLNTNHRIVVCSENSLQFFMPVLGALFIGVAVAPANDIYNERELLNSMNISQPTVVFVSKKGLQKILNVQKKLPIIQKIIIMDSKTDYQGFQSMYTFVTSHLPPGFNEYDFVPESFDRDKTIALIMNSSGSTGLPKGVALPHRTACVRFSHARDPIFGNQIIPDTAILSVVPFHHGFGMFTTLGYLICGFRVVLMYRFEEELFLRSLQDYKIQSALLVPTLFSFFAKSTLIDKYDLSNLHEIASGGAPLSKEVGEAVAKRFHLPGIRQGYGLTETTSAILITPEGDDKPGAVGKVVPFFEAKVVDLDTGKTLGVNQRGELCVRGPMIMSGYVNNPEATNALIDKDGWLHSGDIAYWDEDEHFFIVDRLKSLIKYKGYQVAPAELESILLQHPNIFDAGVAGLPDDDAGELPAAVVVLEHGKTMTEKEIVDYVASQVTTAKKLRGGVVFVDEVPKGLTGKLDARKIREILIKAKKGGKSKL

For `CC(C)C[C@@H]1NC(=O)[C@@H]2C[C@H](C(=O)NCCCCCCNC(=O)CS)[C@H](c3ccc(O)cc3)N2C1=O`, the composite z-score in [1] came to 2.1; in [2], 1.28; in assay [3] it was 0.116; in [4], 0.913; in [5], 1.46; in assay [6], 1.62. The composite z-score in assay [8] was 1.41; in assay [9], 0.907; in [11] it was 0.841; in assay [16], 0.813; in assay [17], -0.0933; in [18], 0.887. In addition, the figures for the composite z-score in assay [19] and in assay [20] were 1.21 and 2.21, respectively. Further, the z-score in assay [7] is -1.16; in assay [10], -0.677 (inactive); in assay [12], -1.88 (inactive); in [13] it was -0.00979 (inactive); in [14] it was -0.268 (inactive); in assay [15], -0.439 (inactive).

Take `O=C1NC(=O)C2C1C=CC(C(O)c1ccc(F)cc1)N2Nc1ccc(Cl)cc1Cl` (stereo not given): the composite z-score was 1.97 in assay [1]; 0.638 in assay [2]; -0.0637 in assay [3]; -0.566 in [4]; -0.157 in assay [5]; -0.459 in assay [6]. Moreover, the composite z-score in assay [8] is -0.334; in assay [9], -0.0287; in assay [11], -0.166; in [16] it was -0.346; in assay [17], -0.0645; in assay [18], -0.556. The composite z-score in [19] was -0.348; in assay [20] it was -0.354. Further, the z-score in assay [7] was -0.553; in assay [10] it was -1.32 (inactive); in [12], -1.79 (inactive); in [13] it was -0.762 (inactive); in assay [14], 0.0535 (inactive); in assay [15], -0.207 (inactive).

Turning to `O=C1c2ccccc2[C@](Cc2ccccc2I)(C(=O)NCCN2CCOCC2)[C@H](c2ccc(CO)cc2)N1Cc1ccccc1C(F)(F)F`, the composite z-score in assay [1] was 0.218; in [2], 1.18; in assay [3] it was 0.334; in [4] it was 0.88; in assay [5], 0.447; in [6], 0.0123. In addition, the composite z-score in assay [8] was 0.246; in [9], 0.418; in assay [11] it was 0.0104; in [16] it was 0.515; in assay [17], -0.038; in assay [18], 0.717. Besides, the composite z-score in assay [19] came out at 0.469; in [20] it was 0.468. The z-score in assay [7] was 2.25; in assay [10], -0.0684 (inactive); in assay [12], -3.41 (inactive); in [13] it was 0.588 (inactive); in assay [14], 0.0909 (inactive); in [15], 0.655 (inactive).

With `COCCOC(=O)N1C(=O)[C@@]2(c3cc(C#CCNC(N)=O)ccc31)[C@H](C(=O)N1CCN(c3ncccn3)CC1)[C@H]1C(=O)O[C@H](c3ccccc3)[C@H](c3ccccc3)N1[C@@H]2c1ccc(O)cc1`, the composite z-score in assay [1] is -0.031; in [2], -0.937; in assay [3], -0.305; in assay [4], -1; in assay [5], -0.974; in assay [6], -0.623. In addition, the composite z-score in assay [8] is -1.19; in assay [9], 0.0548; in [11], -0.546; in [16], -1.21; in assay [17] it was -0.4; in assay [18], -0.827. In addition, the values for the composite z-score in [19] and in assay [20] were -0.859 and -0.448, respectively. Moreover, the z-score in assay [7] was 0.284; in assay [10], 0.0121 (inactive); in [12], -0.375 (inactive); in [13], -1.09 (inactive); in assay [14], 0.484 (inactive); in assay [15], -0.26 (inactive).

For `C=CC[C@]12N=C(c3ccc(OCCCO)cc3)O[C@H]1c1ccccc1N(CCC)C2=O`, the composite z-score was found to be 2.3 in assay [1]; 0.917 in [2]; 0.685 in assay [3]; 0.488 in assay [4]; 1.46 in [5]; 1.35 in assay [6]. Further, the composite z-score in assay [8] is 0.613; in assay [9] it was 0.954; in [11] it was 0.587; in assay [16], -0.256; in assay [17], 0.562; in assay [18], 0.234. Besides, the composite z-score in [19] amounted to 0.397; in assay [20], 1.61. Also, the z-score is 0.948 in assay [7]; -3.66 (inactive) in assay [10]; -3.39 (inactive) in assay [12]; 0.552 (inactive) in [13]; 0.866 (inactive) in assay [14]; -0.743 (inactive) in assay [15].
